Test [1] is described as follows: qHTS assay to identify small molecule antagonists of the sonic hedgehog signaling (Shh) pathway (AID 1259369). Also: nearly all actives have a fitted effect of over 45% in size. Also: potency is read from the fitted curve at half-maximal effect. In short, it runs like this:
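Conditioned medium drives Shh signalling in 3T3Gli1-Luc cells; compounds in DMSO co-applied, 24hr at 37 C, then luciferase luminescence.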
(qHTS replaces the single test concentration by a dilution series.)

Test [2] is described as follows: qHTS assay to identify small molecule agonists of the androgen receptor (AR) signaling pathway in the presence of an antagonist - cell viability counter screen (AID 1259379; active = well fitted curve in the direction sought with a large enough effect in the repeat runs; an effect the other way counts as inactive or inconclusive; also: nearly all actives have a fitted effect of over 25% in size; also: potency is read from the fitted curve at half-maximal effect;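 as to activity change, negative = cytotoxicity: MDA-kb2 human breast cancer cells carrying an MMTV luciferase reporter; series mostly up to about 92 µM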). In short, it runs like this: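 A CellTiter-Fluor read-out measured viability of MDA-kb2 reporter cells (MMTV promoter with AR and GR response elements). Treatment: nilutamide 3.0uM final with compounds at 15 concentrations, 16 hr, 37C, 0% CO2.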

Test [3] is described as follows: qHTS assay to identify small molecule agonists of the estrogen receptor beta (ER-beta) signaling pathway - cell viability counter screen (AID 1259380; active = well fitted curve in the direction sought with a large enough effect in the repeat runs; an effect the other way counts as inactive or inconclusive; also: nearly all actives have a fitted effect of over 30% in size; also: potency is read from the fitted curve at half-maximal effect). In short, it runs like this:
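Cells used were ER-beta-UAS-bla HEK293T in medium with 2% charcoal-stripped FBS. They were treated for 16 hr at 37C. Viability came from CellTiter-Glo luminescence.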

In test [4] the target is Estrogen receptor (Homo sapiens) (UniProt P03372). In words: qHTS assay to identify small molecule agonists of the estrogen receptor alpha (ER-alpha) signaling pathway in the presence of an antagonist (AID 1259383). Also: nearly all actives have a fitted effect of over 15% in size. Also: potency is read from the fitted curve at half-maximal effect. As to activation: top concentration of the series differs between compounds. In short, it runs like this: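 Using VM7Luc4E2 cells seeded 24hr before treatment, antagonist ICI-182,780 (10.0nM final) was added, followed by compounds at 15 concentrations. Plates incubated 22hr; ONE-Glo luminescence quantified reporter activity.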
Estrogen receptor (Homo sapiens), sequence (P03372 whole entry, looked up): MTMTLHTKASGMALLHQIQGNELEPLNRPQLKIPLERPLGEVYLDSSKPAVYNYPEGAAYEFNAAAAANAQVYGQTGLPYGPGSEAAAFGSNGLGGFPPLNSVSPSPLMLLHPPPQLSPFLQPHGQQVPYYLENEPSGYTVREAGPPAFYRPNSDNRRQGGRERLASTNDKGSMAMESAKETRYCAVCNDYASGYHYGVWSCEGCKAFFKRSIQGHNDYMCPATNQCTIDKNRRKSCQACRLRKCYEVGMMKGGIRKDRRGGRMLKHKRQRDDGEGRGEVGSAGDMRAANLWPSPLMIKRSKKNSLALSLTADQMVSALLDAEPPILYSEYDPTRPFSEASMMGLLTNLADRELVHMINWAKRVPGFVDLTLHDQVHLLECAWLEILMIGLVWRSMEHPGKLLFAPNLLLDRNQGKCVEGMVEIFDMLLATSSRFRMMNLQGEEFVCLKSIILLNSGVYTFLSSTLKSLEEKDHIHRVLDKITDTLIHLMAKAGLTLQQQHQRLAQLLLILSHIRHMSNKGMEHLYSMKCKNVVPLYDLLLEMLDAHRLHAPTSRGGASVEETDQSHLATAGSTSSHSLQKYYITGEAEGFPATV

Test [5] can be described thus: qHTS assay to identify small molecule agonists or antagonists of the thyroid stimulating hormone receptor (TSHR) signaling pathway - wild type cell line counter screen (AID 1259384). In short, it runs like this:
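Wild-type Hek293 cells, 800/well, 18 h at 37C, then compound with Ro20-1724 for 30 min RT. cAMP by HTRF (cAMP-d2/anti-cAMP cryptate), 1 h RT, fluorescence read. 15 concentrations, triplicates.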

In test [6] the target is Thyrotropin receptor (Homo sapiens) (UniProt P16473). In words: qHTS assay to identify small molecule antagonists of the thyroid stimulating hormone receptor (TSHR) signaling pathway (AID 1259385). Also: nearly all actives have a fitted effect of over 20% in size. Also: potency is read from the fitted curve at half-maximal effect. In short, it runs like this:
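TSHR-HEK293 cells (800/well) plated 18 h, then compounds with Ro20-1724 and TSH at 1.5 ng/mL final, 30 min at room temperature. cAMP quantified by HTRF (cAMP-d2/anti-cAMP-cryptate, 1 h); 15 concentrations in triplicate.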

Test [7] is described as follows: qHTS assay to identify small molecule antagonists of the estrogen receptor beta (ER-beta) signaling pathway - cell viability counter screen (AID 1259382; active = well fitted curve in the direction sought with a large enough effect in the repeat runs; an effect the other way counts as inactive or inconclusive; also: nearly all actives have a fitted effect of over 55% in size; also: potency is read from the fitted curve at half-maximal effect; as to activity change, negative = cytotoxicity: series mostly up to about 92 µM). In short, it runs like this:
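Agonist-stimulated (1nM E2) ER-beta-UAS-bla HEK293T cells are incubated with library compounds for 16 hr at 37C. Cell viability is then assessed in the reporter-assay wells by adding CellTiter-Glo and reading luminescence after 30 min.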

The target in test [8] is Androgen receptor (Homo sapiens) (UniProt P10275). The test is described as follows: qHTS assay to identify small molecule agonists of the androgen receptor (AR) signaling pathway in the presence of an antagonist (AID 1259381). Also: nearly all actives have a fitted effect of over 15% in size. In short, it runs like this:
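Using human MDA-kb2 cells with an MMTV promoter–luciferase construct (AR and GR response elements), agonist activity is scored under 3.0uM nilutamide (final) co-treatment; 16hr incubation, 37C, luminescence readout via ONE-Glo.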

The target in test [9] is Estrogen receptor beta (Homo sapiens) (UniProt Q92731). The test is described as follows: qHTS assay to identify small molecule agonists of the estrogen receptor beta (ER-beta) signaling pathway (AID 1259377; active = well fitted activation curve with a large enough effect in the signal ratio in the repeat runs, not every such curve was filed as active; the % refers to the signal ratio; also: potency is read from the fitted curve at half-maximal effect). In short, it runs like this: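 Agonist mode cell assay in GripTite HEK293T cells expressing an ER-beta fusion that drives beta-lactamase from an Upstream Activator Sequence; 16 hr compound exposure at 37C, then 2 h LiveBLAzer B/G FRET substrate at room temperature, fluorescence read-out.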
Estrogen receptor beta (Homo sapiens), sequence (Q92731 whole entry, looked up, the tested form may be a part): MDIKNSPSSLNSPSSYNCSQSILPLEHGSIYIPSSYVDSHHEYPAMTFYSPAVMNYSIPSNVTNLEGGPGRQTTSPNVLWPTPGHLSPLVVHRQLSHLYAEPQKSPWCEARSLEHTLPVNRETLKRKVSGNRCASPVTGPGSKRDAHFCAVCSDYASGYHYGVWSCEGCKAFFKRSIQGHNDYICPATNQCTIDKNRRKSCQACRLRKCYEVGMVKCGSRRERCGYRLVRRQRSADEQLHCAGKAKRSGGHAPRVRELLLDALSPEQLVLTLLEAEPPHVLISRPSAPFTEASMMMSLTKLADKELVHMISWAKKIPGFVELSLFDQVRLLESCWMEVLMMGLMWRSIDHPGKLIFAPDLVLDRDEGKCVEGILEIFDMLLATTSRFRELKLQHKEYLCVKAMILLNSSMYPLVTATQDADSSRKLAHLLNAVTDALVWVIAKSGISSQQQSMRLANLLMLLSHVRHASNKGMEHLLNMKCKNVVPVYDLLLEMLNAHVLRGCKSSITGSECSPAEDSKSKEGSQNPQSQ

Test [10] has the same target. In words: qHTS assay to identify small molecule antagonists of the estrogen receptor beta (ER-beta) signaling pathway (AID 1259378; active = well fitted inhibition curve with a large enough effect in the signal ratio in the repeat runs, not every such curve was filed as active; the % refers to the signal ratio). In short, it runs like this: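 ER-beta-UAS-bla HEK293T cells in 2% charcoal-stripped FBS medium treated with compound plus 1nM final 17-beta-estradiol for 16 hr at 37C. Beta-lactamase reporter read by FRET substrate fluorescence after 2 hours at room temperature.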

Consider 30 molecules from PubChem BioAssay (Tox21).

Several values for one entry are separate records, joined by “and”; a condition that tells them apart may be missing. Equal entries are not always repeated. A number with no mark means an inactive call. Inconclusive results are not listed. Activity calls are given as the source filed them. Unless noted, calls follow the shape of the full dose curve.
% is scaled to controls: 0 for no effect and ±100 for the full control effect.

Thyrotropin receptor (Homo sapiens), sequence (P16473 whole entry, looked up): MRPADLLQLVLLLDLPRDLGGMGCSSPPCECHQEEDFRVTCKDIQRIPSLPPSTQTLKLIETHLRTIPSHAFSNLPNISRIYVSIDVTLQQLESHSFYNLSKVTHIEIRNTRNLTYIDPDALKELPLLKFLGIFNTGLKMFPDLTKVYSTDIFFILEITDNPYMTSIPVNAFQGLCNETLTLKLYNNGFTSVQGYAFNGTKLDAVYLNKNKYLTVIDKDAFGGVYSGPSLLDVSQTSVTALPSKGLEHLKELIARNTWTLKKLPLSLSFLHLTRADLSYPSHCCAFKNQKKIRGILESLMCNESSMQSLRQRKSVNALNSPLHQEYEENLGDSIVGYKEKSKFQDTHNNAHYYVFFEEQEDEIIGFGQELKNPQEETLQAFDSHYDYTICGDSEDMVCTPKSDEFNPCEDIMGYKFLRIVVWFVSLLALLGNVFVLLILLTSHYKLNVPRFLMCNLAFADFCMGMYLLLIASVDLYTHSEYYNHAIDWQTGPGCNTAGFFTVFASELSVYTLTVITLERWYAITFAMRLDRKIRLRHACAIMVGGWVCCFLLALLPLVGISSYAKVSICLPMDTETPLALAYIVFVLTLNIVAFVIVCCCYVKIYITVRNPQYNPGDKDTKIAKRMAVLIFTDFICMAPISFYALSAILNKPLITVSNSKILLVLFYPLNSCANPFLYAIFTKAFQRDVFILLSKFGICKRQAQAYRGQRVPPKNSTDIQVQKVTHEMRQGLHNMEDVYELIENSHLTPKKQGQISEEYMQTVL
Androgen receptor (Homo sapiens), sequence (P10275 whole entry, looked up): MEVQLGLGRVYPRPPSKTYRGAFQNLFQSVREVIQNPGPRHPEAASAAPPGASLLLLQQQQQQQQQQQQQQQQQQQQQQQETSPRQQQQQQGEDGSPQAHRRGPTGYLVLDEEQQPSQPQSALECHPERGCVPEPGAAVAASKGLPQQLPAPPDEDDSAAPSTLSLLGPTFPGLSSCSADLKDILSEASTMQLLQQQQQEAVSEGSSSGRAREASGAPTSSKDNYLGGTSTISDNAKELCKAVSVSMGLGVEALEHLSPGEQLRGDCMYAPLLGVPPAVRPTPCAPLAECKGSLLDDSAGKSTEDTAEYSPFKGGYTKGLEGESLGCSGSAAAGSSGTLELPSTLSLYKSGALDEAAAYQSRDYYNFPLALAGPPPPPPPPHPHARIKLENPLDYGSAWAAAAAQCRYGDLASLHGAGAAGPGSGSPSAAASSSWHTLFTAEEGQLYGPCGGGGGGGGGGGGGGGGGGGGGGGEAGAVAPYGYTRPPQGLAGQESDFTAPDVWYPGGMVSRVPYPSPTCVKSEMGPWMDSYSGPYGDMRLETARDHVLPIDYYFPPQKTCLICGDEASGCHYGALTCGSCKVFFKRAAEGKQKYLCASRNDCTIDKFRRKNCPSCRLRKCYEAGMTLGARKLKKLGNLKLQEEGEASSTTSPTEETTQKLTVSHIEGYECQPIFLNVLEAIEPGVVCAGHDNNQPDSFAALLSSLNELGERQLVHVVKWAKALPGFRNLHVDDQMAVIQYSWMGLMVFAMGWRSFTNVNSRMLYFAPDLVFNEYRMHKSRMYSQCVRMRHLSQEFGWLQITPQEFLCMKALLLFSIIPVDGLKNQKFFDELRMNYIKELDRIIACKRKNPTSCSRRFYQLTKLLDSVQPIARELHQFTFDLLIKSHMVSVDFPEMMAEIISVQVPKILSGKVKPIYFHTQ

Consider `CCCCCCCCCCCCCCCC[N+](C)(C)CC`, for which the Potency in test [1] is 6.88 µM (active) and 15 nM (active); in [2] it was 48.7 µM (active) and 18.8 µM (active); in [3] it was 54.6 µM (active) and 11.9 µM (active). Besides, the Potency entry in test [4] and in test [6] was “inactive” each time. Also, the result in [5] was inactive.
In the case of `COc1cc(/C=C/c2ccccc2)oc(=O)c1`, the Potency result in test [1], in test [2], in test [7] and in test [6] was “inactive” throughout. Further, the molecule was called inactive in test [5].
For the molecule `Cc1nc2n(c(=O)c1CCN1CCC(c3noc4cc(F)ccc34)CC1)CCCC2`, the Potency result in test [1], in test [2] and in [4] was “inactive” each time. For the same molecule, in test [5], the molecule was classed as inactive.
On to `CC(N=C(NC#N)Nc1ccncc1)C(C)(C)C` (stereo unspecified), for which the Potency entry in test [1], in test [2], in [3] and in test [6] was “inactive” throughout. Also, the result in test [5] was inactive.
For the molecule `CCCCNS(=O)(=O)c1ccc(C)cc1`, the Potency entry in test [1], in test [2], in [3] and in [4] was “inactive” throughout.
As for `C[C@@H](O)[C@H](N)C(=O)O`, the activity change, negative = inhibition in [1] is 10.6% [at 19 µM]. Also, the results for the activity change, negative = cytotoxicity in [2] and in test [7] were -0.428% [at 19 µM] and 0.119% [at 19 µM], respectively.
As to `CCOC(=O)Cn1cccc1-c1nc(-c2ccc(OC)cc2)c(-c2ccc(OC)cc2)s1`, the Potency result in test [1], in [2], in test [7] and in [4] was “inactive” throughout. Also, the result in test [8] was inactive.
As to `Cc1ccc(O)c(N)c1`, the Potency in test [1] is 8.64 µM (active); in [3], 24.4 µM (active). In [2], the Potency result was “inactive”. For the same molecule, in [5], the molecule was classed as inactive.
With `COC1=C(OC)C(=O)C(CCCCCCCCCCO)=C(C)C1=O`, the Potency entry in [1] and in test [4] was “inactive” throughout. Besides, the Potency in test [3] and in test [7] was 23.7 µM (active) in each case. Besides, the outcome in test [8] was inactive.
`CCC(=O)C(=O)CC`: the Potency entry in test [1], in test [2], in test [3], in test [7] and in [6] was “inactive” each time. Besides, in test [5], the call was inactive.
Turning to `CCCCCCCC`, the Potency result in test [1], in test [2], in test [3], in [4] and in test [6] was “inactive” throughout. The molecule was called inactive in [5].
For `CCCCCCC1CCCC(=O)O1` (stereo unspecified), the Potency entry in test [1], in [2] and in test [6] was “inactive” in each case. In [5], the molecule was classed as inactive.
With `O=C1CCc2ccc(OCCCCN3CCN(c4cccc(Cl)c4Cl)CC3)cc2N1`, the Potency is 11.9 µM (active) in [1], 26.6 µM (active) in [2], 10.6 µM (active) in test [3] and 33.5 µM (active) in test [7]. In test [5], the result was inactive. In addition, the Potency entry in test [6] is “inactive”.
Turning to `C=CC(=O)OCCOC(=O)C=C`, the Potency result in [1], in [3], in test [7] and in test [6] was “inactive” in each case. Further, the outcome in test [8] and in test [5] was inactive.
For `CC(C)CCCCCOC(=O)CCS`, the Potency result in test [1], in [2], in [3], in test [7] and in [6] was “inactive” throughout. Besides, the call in [5] was inactive.
Take `O=c1[nH]c2ccccc2n1CCCN1CCN(C(c2ccccc2)c2ccccc2)CC1`: the Potency in [1] is 3.35 µM (active); in test [3] it was 11.9 µM (active). For the same molecule, in test [5], the call was inactive. Besides, in test [6], the Potency result is “inactive”.
Turning to `CN1CCN(Cc2cc(-c3ccc4[nH]c(=O)oc4c3)co2)[C@@H](c2ccc(F)cc2)C1`, the Potency was 4.16 µM (active) in test [1] and 13.2 µM (active) in test [3]. Besides, the Potency entry in test [7], in [4] and in test [6] was “inactive” throughout. In [5], the call was inactive.
As for `Cc1c(F)c(N2CCNC(C)C2)cc2c1c(=O)c(C(=O)O)cn2C1CC1` (stereo unspecified), the Potency result in test [1], in test [2], in [3], in [7], in [4] and in [6] was “inactive” throughout. Besides, the molecule was called inactive in test [5].
Take `Nc1nc2c(ncn2COCCO)c(=O)[nH]1`: the Potency entry in [1], in [2], in test [3], in [7] and in test [6] was “inactive” in each case. Besides, the call in test [5] was inactive.
Regarding `C[C@H]1NCc2cc(-c3ccc4c(=O)c(C(=O)O)cn(C5CC5)c4c3OC(F)F)ccc21`, the activity change, negative = inhibition was 4.27% [at 19 µM] in test [1] and 6.84% [at 19 µM] in test [6]. For the same molecule, the figures for the activity change, negative = cytotoxicity in [2], in [3] and in [7] were -2.32% [at 19 µM], -4.82% [at 19 µM] and 2.92% [at 19 µM], respectively. In addition, the cAMP activity change in [5] is -2.09% [at 18.9 µM].
Consider `CCCc1ccc(OCC(=O)N2CCN(C(=O)COc3ccc(CCC)cc3OC)CC2)c(OC)c1`, for which the outcome in [8] and in [5] was inactive. Moreover, the Potency entry in test [7], in [4] and in test [6] was “inactive” each time.
`Clc1nnc(Cl)c2ccccc12`: the Potency in [2] was 15.3 µM (active). In addition, the Potency result in [3], in [7] and in test [4] was “inactive” throughout.
Take `S=c1nccc[nH]1`: the Potency result in [9], in test [2], in test [3] and in test [4] was “inactive” in each case.
As for `COc1cc2nc(N3CCN(C(=O)c4ccco4)CC3)nc(N)c2cc1OC`, the activation in [9] is -0.974% [at 19 µM]; in test [4] it was 0.868% [at 19 µM]. In addition, the activity, negative = inhibition in test [10] is 1.22% [at 19 µM]. The activity change, negative = cytotoxicity in test [7] is -13.3% [at 19 µM]. The cAMP activity change in test [5] is -1.07% [at 18.9 µM]. Further, the activity change, negative = inhibition in test [6] is -8.31% [at 19 µM].
As for `C#C[C@]1(OC(C)=O)CC[C@H]2[C@@H]3CCC4=C[C@@H](OC(C)=O)CC[C@@H]4[C@H]3CC[C@@]21C`, the Potency in [9] is 0.335 µM (active); in test [4] it was 0.0531 µM (active); in [6], 11.9 µM (active). Moreover, the Potency entry in [2] and in test [7] was “inactive” each time. In addition, in test [5], the result was inactive.
On to `CC[N+](CC)(CC)CCOc1ccc(/C=C/c2ccccc2)cc1`, for which the Potency result in [9], in [7], in test [4] and in [6] was “inactive” each time. In test [2], the Potency was 9.44 µM (active). The result in test [5] was inactive.
`OCC(F)(F)F`: the Potency result in test [9], in [10], in [2], in test [3], in test [7] and in [6] was “inactive” each time. In addition, the molecule was classed as inactive in test [5].
As to `CCc1oc2ccccc2c1C(=O)c1cc(I)c(O)c(I)c1`, in test [5], the molecule was called inactive. Also, the Potency result in test [6] is “inactive”.
On to `O=C(O)O`, for which the activity, negative = inhibition in [10] is 1.94% [at 8.39 µM]. Further, the activity change, negative = cytotoxicity in [2] is -0.506% [at 8.39 µM]; in [3] it was -10.9% [at 8.39 µM]; in test [7] it was -30.1% [at 8.39 µM]. The activation in test [4] is 10.5% [at 8.39 µM]. Also, in [5], the cAMP activity change is -3.34% [at 8.39 µM]. For the same molecule, the activity change, negative = inhibition in [6] was 0.713% [at 8.39 µM].
On to `S=C([S-])NCCNC(=S)[S-].S=C([S-])NCCNC(=S)[S-].[Mn+2].[Zn+2]`, for which the Potency entry in test [9], in [2], in test [7] and in [6] was “inactive” each time. For the same molecule, the call in test [5] was inactive.
